Measured values published in the supplement of paper PMC11732987, “Enantioselective OTUD7B fragment discovery through chemoproteomics screening and high-throughput optimisation” (Communications Chemistry, 2025).

Assays:
Test in all cases: log2 ratio of Biotin-Ahx-Ub-VS probe labelling (fragment/DMSO); higher = less target engagement (more negative = stronger competition), active = hit call of the paper (q ≤ 0.05, log2 ratio ≤ -1)
Conditions in all cases: compound concentration: 200 uM; treatment time: 3 h
USP9X = USP9X (UniProt Q93008)
Summary of the method: (§1)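 Labelled DUBs from HEK293T lysate were NeutrAvidin-enriched, digested with LysC and trypsin, and run by diaPASEF LC-MS/MS. Before that, each 495 µg sample in Tris/CHAPS/IGEPAL buffer with protease inhibitors was treated in triplicate with fragment at 200 µM or vehicle for 3 h, then with Biotin-Ahx-Ub-VS at 0.5 µM final for 1 h. Values are average log2 ratios of fragment over vehicle by unpaired t-test, based on global-median-normalised Spectronaut label-free quantities from proteins with ≥2 unique peptides.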

UniProt O00487 = target: UniProt O00487
UniProt O00487, sequence (O00487 whole entry): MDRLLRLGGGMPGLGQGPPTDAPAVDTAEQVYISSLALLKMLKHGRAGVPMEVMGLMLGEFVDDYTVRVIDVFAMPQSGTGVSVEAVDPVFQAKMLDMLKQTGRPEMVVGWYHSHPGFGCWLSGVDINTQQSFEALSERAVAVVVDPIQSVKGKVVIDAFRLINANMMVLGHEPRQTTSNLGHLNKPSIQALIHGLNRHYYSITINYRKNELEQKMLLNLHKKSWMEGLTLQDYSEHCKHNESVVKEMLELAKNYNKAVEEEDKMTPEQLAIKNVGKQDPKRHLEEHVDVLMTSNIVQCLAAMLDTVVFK
Summary of the method: as §1

UniProt O00507 = target: UniProt O00507
UniProt O00507, sequence (O00507 whole entry): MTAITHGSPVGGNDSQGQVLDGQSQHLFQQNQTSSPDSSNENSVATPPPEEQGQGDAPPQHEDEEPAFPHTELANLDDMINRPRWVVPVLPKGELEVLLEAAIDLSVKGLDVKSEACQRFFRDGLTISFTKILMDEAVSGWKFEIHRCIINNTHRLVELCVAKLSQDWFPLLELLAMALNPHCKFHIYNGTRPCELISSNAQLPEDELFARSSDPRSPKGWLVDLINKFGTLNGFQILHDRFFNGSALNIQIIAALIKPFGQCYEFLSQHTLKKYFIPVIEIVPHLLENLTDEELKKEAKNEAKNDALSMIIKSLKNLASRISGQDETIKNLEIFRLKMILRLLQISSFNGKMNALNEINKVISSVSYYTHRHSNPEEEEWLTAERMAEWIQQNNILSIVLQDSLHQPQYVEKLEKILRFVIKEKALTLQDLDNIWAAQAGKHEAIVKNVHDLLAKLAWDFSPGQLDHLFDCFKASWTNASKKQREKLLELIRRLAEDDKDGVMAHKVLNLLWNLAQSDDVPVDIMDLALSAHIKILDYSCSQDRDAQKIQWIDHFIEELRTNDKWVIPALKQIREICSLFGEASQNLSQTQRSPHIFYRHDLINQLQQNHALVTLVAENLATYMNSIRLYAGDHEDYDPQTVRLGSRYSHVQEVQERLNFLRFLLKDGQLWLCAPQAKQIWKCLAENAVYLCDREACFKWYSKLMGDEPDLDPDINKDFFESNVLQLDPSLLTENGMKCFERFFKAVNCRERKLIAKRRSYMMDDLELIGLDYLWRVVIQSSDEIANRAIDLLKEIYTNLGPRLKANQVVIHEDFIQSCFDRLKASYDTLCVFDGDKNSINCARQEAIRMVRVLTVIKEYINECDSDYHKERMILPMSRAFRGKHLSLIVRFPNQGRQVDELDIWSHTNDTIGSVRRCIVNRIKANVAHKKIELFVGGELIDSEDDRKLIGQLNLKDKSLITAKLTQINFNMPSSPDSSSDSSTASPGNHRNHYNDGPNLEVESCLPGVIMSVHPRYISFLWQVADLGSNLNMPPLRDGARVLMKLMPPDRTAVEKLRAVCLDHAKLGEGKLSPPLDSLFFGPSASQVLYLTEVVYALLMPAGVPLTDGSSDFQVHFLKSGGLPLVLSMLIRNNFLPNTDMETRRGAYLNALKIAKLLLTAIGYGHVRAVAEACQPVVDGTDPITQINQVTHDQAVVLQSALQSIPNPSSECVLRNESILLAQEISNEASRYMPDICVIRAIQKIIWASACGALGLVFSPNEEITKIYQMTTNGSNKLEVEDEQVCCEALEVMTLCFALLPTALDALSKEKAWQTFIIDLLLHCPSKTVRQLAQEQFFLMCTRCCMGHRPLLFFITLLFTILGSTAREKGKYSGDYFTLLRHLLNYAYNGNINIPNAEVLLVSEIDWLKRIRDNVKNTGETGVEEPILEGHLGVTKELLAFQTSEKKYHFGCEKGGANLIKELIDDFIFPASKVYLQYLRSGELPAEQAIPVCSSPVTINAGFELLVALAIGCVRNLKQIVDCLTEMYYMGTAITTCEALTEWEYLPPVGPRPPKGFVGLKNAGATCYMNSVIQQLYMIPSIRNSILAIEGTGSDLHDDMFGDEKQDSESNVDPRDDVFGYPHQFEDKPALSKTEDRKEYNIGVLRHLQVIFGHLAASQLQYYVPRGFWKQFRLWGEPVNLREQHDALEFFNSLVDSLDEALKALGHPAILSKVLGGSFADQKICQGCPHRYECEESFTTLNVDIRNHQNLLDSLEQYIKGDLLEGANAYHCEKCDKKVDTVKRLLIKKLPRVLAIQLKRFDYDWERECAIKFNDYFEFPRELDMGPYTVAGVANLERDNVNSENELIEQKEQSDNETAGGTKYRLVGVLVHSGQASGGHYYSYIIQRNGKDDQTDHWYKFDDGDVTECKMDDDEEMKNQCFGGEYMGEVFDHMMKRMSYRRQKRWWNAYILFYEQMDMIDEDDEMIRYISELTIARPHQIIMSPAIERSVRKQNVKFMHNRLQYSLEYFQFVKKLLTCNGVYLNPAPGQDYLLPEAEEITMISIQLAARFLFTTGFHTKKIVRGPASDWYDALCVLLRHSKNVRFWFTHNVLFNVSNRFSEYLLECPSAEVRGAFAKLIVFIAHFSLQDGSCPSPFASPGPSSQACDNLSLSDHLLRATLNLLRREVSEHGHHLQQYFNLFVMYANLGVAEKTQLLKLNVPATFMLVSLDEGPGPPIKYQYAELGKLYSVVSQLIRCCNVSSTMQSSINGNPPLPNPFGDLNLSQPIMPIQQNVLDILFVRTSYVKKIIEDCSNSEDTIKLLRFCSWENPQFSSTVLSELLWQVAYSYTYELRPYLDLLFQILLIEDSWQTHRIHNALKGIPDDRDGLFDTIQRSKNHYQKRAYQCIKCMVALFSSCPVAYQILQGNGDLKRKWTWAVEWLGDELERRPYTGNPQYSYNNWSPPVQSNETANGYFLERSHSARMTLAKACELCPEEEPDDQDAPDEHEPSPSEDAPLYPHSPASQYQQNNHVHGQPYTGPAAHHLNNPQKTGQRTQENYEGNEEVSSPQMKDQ
Summary of the method: as §1

UniProt P51784 = target: UniProt P51784
UniProt P51784, sequence (P51784 whole entry): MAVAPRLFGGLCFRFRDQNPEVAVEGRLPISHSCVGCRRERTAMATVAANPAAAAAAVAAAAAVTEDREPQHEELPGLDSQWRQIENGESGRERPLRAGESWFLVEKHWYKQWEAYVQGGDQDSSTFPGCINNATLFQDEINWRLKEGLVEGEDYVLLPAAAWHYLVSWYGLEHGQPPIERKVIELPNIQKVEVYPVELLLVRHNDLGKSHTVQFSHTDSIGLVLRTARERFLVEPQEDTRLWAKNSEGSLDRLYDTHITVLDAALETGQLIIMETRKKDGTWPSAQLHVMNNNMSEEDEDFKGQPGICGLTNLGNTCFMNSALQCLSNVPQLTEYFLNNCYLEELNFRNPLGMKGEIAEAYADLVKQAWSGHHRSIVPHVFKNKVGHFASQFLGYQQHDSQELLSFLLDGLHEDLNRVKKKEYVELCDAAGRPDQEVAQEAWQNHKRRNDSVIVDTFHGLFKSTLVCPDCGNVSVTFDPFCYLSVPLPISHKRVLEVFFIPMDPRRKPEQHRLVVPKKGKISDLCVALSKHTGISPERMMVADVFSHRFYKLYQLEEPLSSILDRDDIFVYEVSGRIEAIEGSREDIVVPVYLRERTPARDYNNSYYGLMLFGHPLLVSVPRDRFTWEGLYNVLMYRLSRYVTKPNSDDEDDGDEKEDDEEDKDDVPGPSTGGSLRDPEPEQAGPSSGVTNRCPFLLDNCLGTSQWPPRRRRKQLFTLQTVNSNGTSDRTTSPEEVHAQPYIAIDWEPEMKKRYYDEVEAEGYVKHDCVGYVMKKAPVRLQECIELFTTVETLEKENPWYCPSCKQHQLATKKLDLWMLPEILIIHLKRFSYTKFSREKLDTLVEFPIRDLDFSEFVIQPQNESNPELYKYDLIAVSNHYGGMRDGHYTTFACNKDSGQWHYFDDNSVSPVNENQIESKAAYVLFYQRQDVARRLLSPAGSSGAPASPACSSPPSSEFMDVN
Summary of the method: as §1

UniProt Q5T2D3 = target: T1, UniProt Q5T2D3
T1 sequence (whole entry): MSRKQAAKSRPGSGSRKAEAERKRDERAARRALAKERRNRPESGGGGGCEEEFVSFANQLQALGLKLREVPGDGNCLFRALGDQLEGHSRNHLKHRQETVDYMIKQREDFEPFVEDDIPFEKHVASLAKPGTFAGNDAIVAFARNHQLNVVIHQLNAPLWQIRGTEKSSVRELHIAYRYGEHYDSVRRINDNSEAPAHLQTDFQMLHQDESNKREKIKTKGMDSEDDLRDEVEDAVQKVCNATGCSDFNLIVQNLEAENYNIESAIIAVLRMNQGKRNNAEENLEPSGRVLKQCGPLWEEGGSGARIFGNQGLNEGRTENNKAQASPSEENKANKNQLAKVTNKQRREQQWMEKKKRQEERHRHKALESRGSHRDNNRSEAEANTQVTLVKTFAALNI
Summary of the method: as §1

UniProt Q8TE49 = target: T2, UniProt Q8TE49
T2 sequence (whole entry): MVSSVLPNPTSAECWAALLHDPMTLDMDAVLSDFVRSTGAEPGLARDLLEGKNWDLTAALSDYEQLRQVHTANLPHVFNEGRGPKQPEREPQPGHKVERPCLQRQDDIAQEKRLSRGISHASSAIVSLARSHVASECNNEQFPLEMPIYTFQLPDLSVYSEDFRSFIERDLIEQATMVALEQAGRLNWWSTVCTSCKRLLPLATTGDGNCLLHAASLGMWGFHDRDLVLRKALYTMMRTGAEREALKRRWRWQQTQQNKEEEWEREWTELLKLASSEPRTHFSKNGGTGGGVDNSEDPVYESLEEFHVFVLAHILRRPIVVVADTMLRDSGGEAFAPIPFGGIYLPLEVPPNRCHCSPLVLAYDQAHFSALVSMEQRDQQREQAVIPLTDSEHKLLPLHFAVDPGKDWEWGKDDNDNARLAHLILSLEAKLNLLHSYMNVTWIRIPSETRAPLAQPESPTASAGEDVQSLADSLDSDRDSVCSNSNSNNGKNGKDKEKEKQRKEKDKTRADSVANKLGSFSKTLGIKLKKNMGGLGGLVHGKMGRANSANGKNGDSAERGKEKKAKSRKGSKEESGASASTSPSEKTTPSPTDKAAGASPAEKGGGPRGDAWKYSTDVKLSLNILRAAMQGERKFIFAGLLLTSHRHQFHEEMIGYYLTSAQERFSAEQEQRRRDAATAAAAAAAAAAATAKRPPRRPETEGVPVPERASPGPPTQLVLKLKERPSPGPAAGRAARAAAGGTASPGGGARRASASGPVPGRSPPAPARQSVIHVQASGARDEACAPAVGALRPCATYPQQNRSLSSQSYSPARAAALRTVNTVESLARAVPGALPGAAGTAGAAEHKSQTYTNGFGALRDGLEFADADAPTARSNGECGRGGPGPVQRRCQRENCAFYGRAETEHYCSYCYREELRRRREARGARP
Summary of the method: as §1

UniProt Q9P2H5 = target: T3, UniProt Q9P2H5
T3 sequence (whole entry): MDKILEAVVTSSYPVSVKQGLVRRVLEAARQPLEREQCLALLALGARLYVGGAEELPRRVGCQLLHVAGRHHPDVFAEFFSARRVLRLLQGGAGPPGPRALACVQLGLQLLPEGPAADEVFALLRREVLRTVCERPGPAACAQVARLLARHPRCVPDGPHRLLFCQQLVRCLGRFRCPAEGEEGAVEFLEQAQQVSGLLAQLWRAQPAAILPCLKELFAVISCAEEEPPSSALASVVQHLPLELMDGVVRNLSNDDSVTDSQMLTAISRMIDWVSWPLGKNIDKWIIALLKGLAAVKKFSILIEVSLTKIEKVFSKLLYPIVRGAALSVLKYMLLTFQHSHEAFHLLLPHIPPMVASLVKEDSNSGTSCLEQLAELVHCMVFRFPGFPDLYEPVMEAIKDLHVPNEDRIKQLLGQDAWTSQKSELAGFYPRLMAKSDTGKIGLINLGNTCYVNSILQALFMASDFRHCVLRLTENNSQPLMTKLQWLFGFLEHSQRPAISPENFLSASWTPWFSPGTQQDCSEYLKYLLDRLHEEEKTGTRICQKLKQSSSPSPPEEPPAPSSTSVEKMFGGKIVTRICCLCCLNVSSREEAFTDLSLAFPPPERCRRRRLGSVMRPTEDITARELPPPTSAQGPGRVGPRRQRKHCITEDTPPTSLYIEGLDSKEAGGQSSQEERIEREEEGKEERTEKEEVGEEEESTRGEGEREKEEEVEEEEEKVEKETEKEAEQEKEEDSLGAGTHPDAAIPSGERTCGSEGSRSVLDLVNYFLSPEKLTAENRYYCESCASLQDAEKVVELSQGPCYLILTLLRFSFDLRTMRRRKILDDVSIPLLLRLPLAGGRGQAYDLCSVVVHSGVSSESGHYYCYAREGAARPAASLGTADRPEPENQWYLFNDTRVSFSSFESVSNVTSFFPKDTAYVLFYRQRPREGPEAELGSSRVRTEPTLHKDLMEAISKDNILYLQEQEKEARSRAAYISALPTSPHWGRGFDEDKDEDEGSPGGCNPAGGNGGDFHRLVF
Summary of the method: as §1

UniProt Q9UGI0 = target: T4, UniProt Q9UGI0
T4 sequence (whole entry): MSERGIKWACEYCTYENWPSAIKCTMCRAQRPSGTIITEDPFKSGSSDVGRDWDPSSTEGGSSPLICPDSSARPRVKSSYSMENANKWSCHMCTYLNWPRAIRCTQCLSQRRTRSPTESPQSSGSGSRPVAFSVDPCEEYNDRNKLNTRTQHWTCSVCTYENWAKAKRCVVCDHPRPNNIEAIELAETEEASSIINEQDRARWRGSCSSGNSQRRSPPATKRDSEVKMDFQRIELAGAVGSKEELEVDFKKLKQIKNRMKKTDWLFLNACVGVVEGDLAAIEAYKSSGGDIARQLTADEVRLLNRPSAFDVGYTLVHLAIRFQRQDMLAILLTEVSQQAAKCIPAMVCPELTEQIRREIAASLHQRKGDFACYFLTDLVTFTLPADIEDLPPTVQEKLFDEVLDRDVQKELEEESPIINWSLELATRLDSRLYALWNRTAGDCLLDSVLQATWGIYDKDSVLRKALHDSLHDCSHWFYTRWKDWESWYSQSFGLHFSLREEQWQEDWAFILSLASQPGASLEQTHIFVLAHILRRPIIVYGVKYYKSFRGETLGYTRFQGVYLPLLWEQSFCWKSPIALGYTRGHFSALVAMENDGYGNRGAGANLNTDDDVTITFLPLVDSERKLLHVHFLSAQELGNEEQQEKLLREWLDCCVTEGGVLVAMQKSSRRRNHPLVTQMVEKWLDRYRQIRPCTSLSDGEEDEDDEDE
Summary of the method: as §1

YOD1 = target: T5, YOD1 (UniProt Q5VVQ6)
T5 sequence (whole entry): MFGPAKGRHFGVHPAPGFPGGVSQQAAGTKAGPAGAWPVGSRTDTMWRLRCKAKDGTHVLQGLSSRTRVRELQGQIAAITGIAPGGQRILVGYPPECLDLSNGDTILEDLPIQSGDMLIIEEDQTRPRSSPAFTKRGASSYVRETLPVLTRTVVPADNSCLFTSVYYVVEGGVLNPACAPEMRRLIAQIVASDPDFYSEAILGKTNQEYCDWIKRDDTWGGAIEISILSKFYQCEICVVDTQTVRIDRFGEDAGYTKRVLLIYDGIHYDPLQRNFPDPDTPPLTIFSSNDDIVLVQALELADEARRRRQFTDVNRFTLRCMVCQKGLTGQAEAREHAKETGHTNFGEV
Summary of the method: as §1

Measured: log2 ratio of Biotin-Ahx-Ub-VS probe labelling

O=C(CCl)NCC1(c2ccccc2)CC1
active: UniProt Q9UGI0 -1.08
inactive: USP9X -0.121 | UniProt O00487 -0.00244 | UniProt O00507 0.153 | UniProt P51784 0.117 | UniProt Q5T2D3 -0.0752 | UniProt Q8TE49 -0.408 | UniProt Q9P2H5 -0.071 | YOD1 0.0857
